Measured values reported in the supplement of paper PMC4466140.

molecular target: AgAbp1; test: SPOT peptide array binding signal intensity (averaged, normalized) (arbitrary units (background-subtracted, floor 0; scale differs between SH3 domains)); higher = stronger binding of the SH3 domain to the peptide
Summary of the method: (§1)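 GST-fused SH3 domains from four yeast species were expressed in E. coli BL21(DE3), purified on glutathione Sepharose and incubated at 10 μg/ml overnight at 4°C in TBS-based blocking buffer on cellulose membranes carrying synthetic 15-mer peptides, with cysteines replaced by serines. Bound protein was detected with anti-GST antibody, an HRP anti-mouse secondary and luminol, then imaged and quantified with Genespotter. Binding signal is the normalized, background-subtracted spot intensity averaged over replicates, in arbitrary units that differ between domains.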

Binder	SPOT peptide array binding signal intensity
RPVPPPPPMRTTTEG	18

molecular target: AgBbc1; test: as above
Summary of the method: as §1

Binder	SPOT peptide array binding signal intensity
RPVPPPPPMRTTTEG	814

molecular target: AgBem1-D1; test: as above
Summary of the method: as §1

Binder	SPOT peptide array binding signal intensity
RPVPPPPPMRTTTEG	201

molecular target: AgBzz1-D1; test: as above
Summary of the method: as §1

Binder	SPOT peptide array binding signal intensity
RPVPPPPPMRTTTEG	156

molecular target: AgBzz1-D2; test: as above
Summary of the method: as §1

Binder	SPOT peptide array binding signal intensity
RPVPPPPPMRTTTEG	14.5

molecular target: AgCyk3; test: as above
Summary of the method: as §1

Binder	SPOT peptide array binding signal intensity
RPVPPPPPMRTTTEG	14

molecular target: AgFus1; test: as above
Summary of the method: as §1

Binder	SPOT peptide array binding signal intensity
RPVPPPPPMRTTTEG	63

molecular target: AgHof1; test: as above
Summary of the method: as §1

Binder	SPOT peptide array binding signal intensity
RPVPPPPPMRTTTEG	61.8

molecular target: AgHse1; test: as above
Summary of the method: as §1

Binder	SPOT peptide array binding signal intensity
RPVPPPPPMRTTTEG	144

molecular target: AgLsb1; test: as above
Summary of the method: as §1

Binder	SPOT peptide array binding signal intensity
RPVPPPPPMRTTTEG	303

molecular target: AgLsb4; test: as above
Summary of the method: as §1

Binder	SPOT peptide array binding signal intensity
RPVPPPPPMRTTTEG	1760

molecular target: AgMyo5; test: as above
Summary of the method: as §1

Binder	SPOT peptide array binding signal intensity
RPVPPPPPMRTTTEG	41.2

molecular target: AgNbp2; test: as above
Summary of the method: as §1

Binder	SPOT peptide array binding signal intensity
RPVPPPPPMRTTTEG	3100

molecular target: AgRvs167; test: as above
Summary of the method: as §1

Binder	SPOT peptide array binding signal intensity
RPVPPPPPMRTTTEG	1050

molecular target: AgSho1; test: as above
Summary of the method: as §1

Binder	SPOT peptide array binding signal intensity
RPVPPPPPMRTTTEG	136

molecular target: AgSla1-D1-D2; test: as above
Summary of the method: as §1

Binder	SPOT peptide array binding signal intensity
RPVPPPPPMRTTTEG	1

molecular target: AgSla1-D3; test: as above
Summary of the method: as §1

Binder	SPOT peptide array binding signal intensity
RPVPPPPPMRTTTEG	108

molecular target: CaAbp1-D1; test: as above
Summary of the method: as §1

Binder	SPOT peptide array binding signal intensity
RPVPPPPPMRTTTEG	364

molecular target: CaAbp1-D2; test: as above
Summary of the method: as §1

Binder	SPOT peptide array binding signal intensity
RPVPPPPPMRTTTEG	60.5

molecular target: CaBbc1; test: as above
Summary of the method: as §1

Binder	SPOT peptide array binding signal intensity
RPVPPPPPMRTTTEG	553

molecular target: CaBem1-D1; test: as above
Summary of the method: as §1

Binder	SPOT peptide array binding signal intensity
RPVPPPPPMRTTTEG	166

molecular target: CaBzz1-D1; test: as above
Summary of the method: as §1

Binder	SPOT peptide array binding signal intensity
RPVPPPPPMRTTTEG	3990

molecular target: CaBzz1-D2; test: as above
Summary of the method: as §1

Binder	SPOT peptide array binding signal intensity
RPVPPPPPMRTTTEG	1260

molecular target: CaCyk3; test: as above
Summary of the method: as §1

Binder	SPOT peptide array binding signal intensity
RPVPPPPPMRTTTEG	387

molecular target: CaFus1; test: as above
Summary of the method: as §1

Binder	SPOT peptide array binding signal intensity
RPVPPPPPMRTTTEG	548

molecular target: CaHof1; test: as above
Summary of the method: as §1

Binder	SPOT peptide array binding signal intensity
RPVPPPPPMRTTTEG	40

molecular target: CaHse1; test: as above
Summary of the method: as §1

Binder	SPOT peptide array binding signal intensity
RPVPPPPPMRTTTEG	405

molecular target: CaLsb1; test: as above
Summary of the method: as §1

Binder	SPOT peptide array binding signal intensity
RPVPPPPPMRTTTEG	1

molecular target: CaLsb4; test: as above
Summary of the method: as §1

Binder	SPOT peptide array binding signal intensity
RPVPPPPPMRTTTEG	2480

molecular target: CaMyo5; test: as above
Summary of the method: as §1

Binder	SPOT peptide array binding signal intensity
RPVPPPPPMRTTTEG	54

molecular target: CaNbp2; test: as above
Summary of the method: as §1

Binder	SPOT peptide array binding signal intensity
RPVPPPPPMRTTTEG	1490

molecular target: CaRvs167; test: as above
Summary of the method: as §1

Binder	SPOT peptide array binding signal intensity
RPVPPPPPMRTTTEG	1460

molecular target: CaRvs167-3; test: as above
Summary of the method: as §1

Binder	SPOT peptide array binding signal intensity
RPVPPPPPMRTTTEG	0.75

molecular target: CaSho1; test: as above
Summary of the method: as §1

Binder	SPOT peptide array binding signal intensity
RPVPPPPPMRTTTEG	650

molecular target: CaSla1-D1-D2; test: as above
Summary of the method: as §1

Binder	SPOT peptide array binding signal intensity
RPVPPPPPMRTTTEG	1590

molecular target: CaSla1-D3; test: as above
Summary of the method: as §1

Binder	SPOT peptide array binding signal intensity
RPVPPPPPMRTTTEG	928

molecular target: ScAbp1; test: as above
Summary of the method: as §1

Binder	SPOT peptide array binding signal intensity
RPVPPPPPMRTTTEG	21

molecular target: ScBbc1; test: as above
Summary of the method: as §1

Binder	SPOT peptide array binding signal intensity
RPVPPPPPMRTTTEG	64.8

molecular target: ScBem1-D1; test: as above
Summary of the method: as §1

Binder	SPOT peptide array binding signal intensity
RPVPPPPPMRTTTEG	≤ 0

molecular target: ScBzz1-D1; test: as above
Summary of the method: as §1

Binder	SPOT peptide array binding signal intensity
RPVPPPPPMRTTTEG	177

molecular target: ScBzz1-D2; test: as above
Summary of the method: as §1

Binder	SPOT peptide array binding signal intensity
RPVPPPPPMRTTTEG	14.5

molecular target: ScCyk3; test: as above
Summary of the method: as §1

Binder	SPOT peptide array binding signal intensity
RPVPPPPPMRTTTEG	8.5

molecular target: ScFus1; test: as above
Summary of the method: as §1

Binder	SPOT peptide array binding signal intensity
RPVPPPPPMRTTTEG	180

molecular target: ScHof1; test: as above
Summary of the method: as §1

Binder	SPOT peptide array binding signal intensity
RPVPPPPPMRTTTEG	46.2

molecular target: ScHse1; test: as above
Summary of the method: as §1

Binder	SPOT peptide array binding signal intensity
RPVPPPPPMRTTTEG	63

molecular target: ScLsb1; test: as above
Summary of the method: as §1

Binder	SPOT peptide array binding signal intensity
RPVPPPPPMRTTTEG	180

molecular target: ScLsb2; test: as above
Summary of the method: as §1

Binder	SPOT peptide array binding signal intensity
RPVPPPPPMRTTTEG	434

molecular target: ScLsb3; test: as above
Summary of the method: as §1

Binder	SPOT peptide array binding signal intensity
RPVPPPPPMRTTTEG	4080

molecular target: ScLsb4; test: as above
Summary of the method: as §1

Binder	SPOT peptide array binding signal intensity
RPVPPPPPMRTTTEG	3130

molecular target: ScMyo3; test: as above
Summary of the method: as §1

Binder	SPOT peptide array binding signal intensity
RPVPPPPPMRTTTEG	569

molecular target: ScMyo5; test: as above
Summary of the method: as §1

Binder	SPOT peptide array binding signal intensity
RPVPPPPPMRTTTEG	239

molecular target: ScNbp2; test: as above
Summary of the method: as §1

Binder	SPOT peptide array binding signal intensity
RPVPPPPPMRTTTEG	4580

molecular target: ScPex13; test: as above
Summary of the method: as §1

Binder	SPOT peptide array binding signal intensity
RPVPPPPPMRTTTEG	1500

molecular target: ScRvs167; test: as above
Summary of the method: as §1

Binder	SPOT peptide array binding signal intensity
RPVPPPPPMRTTTEG	3300

molecular target: ScSho1; test: as above
Summary of the method: as §1

Binder	SPOT peptide array binding signal intensity
RPVPPPPPMRTTTEG	616

molecular target: ScSla1-D1-D2; test: as above
Summary of the method: as §1

Binder	SPOT peptide array binding signal intensity
RPVPPPPPMRTTTEG	1870

molecular target: ScSla1-D3; test: as above
Summary of the method: as §1

Binder	SPOT peptide array binding signal intensity
RPVPPPPPMRTTTEG	222

molecular target: SpAbp1-D1; test: as above
Summary of the method: as §1

Binder	SPOT peptide array binding signal intensity
RPVPPPPPMRTTTEG	95.5

molecular target: SpBbc1; test: as above
Summary of the method: as §1

Binder	SPOT peptide array binding signal intensity
RPVPPPPPMRTTTEG	40.5

molecular target: SpBzz1-D1; test: as above
Summary of the method: as §1

Binder	SPOT peptide array binding signal intensity
RPVPPPPPMRTTTEG	1370

molecular target: SpBzz1-D2; test: as above
Summary of the method: as §1

Binder	SPOT peptide array binding signal intensity
RPVPPPPPMRTTTEG	88

molecular target: SpCyk3; test: as above
Summary of the method: as §1

Binder	SPOT peptide array binding signal intensity
RPVPPPPPMRTTTEG	112

molecular target: SpHof1; test: as above
Summary of the method: as §1

Binder	SPOT peptide array binding signal intensity
RPVPPPPPMRTTTEG	111

molecular target: SpHof1-2; test: as above
Summary of the method: as §1

Binder	SPOT peptide array binding signal intensity
RPVPPPPPMRTTTEG	110

molecular target: SpHof1-3; test: as above
Summary of the method: as §1

Binder	SPOT peptide array binding signal intensity
RPVPPPPPMRTTTEG	966

molecular target: SpHse1; test: as above
Summary of the method: as §1

Binder	SPOT peptide array binding signal intensity
RPVPPPPPMRTTTEG	147

molecular target: SpLsb1; test: as above
Summary of the method: as §1

Binder	SPOT peptide array binding signal intensity
RPVPPPPPMRTTTEG	161

molecular target: SpLsb4; test: as above
Summary of the method: as §1

Binder	SPOT peptide array binding signal intensity
RPVPPPPPMRTTTEG	4570

molecular target: SpMyo1; test: as above
Summary of the method: as §1

Binder	SPOT peptide array binding signal intensity
RPVPPPPPMRTTTEG	333

molecular target: SpNbp2; test: as above
Summary of the method: as §1

Binder	SPOT peptide array binding signal intensity
RPVPPPPPMRTTTEG	191

molecular target: SpPex13; test: as above
Summary of the method: as §1

Binder	SPOT peptide array binding signal intensity
RPVPPPPPMRTTTEG	150

molecular target: SpRvs167; test: as above
Summary of the method: as §1

Binder	SPOT peptide array binding signal intensity
RPVPPPPPMRTTTEG	2150

molecular target: SpSla1-D1-D2; test: as above
Summary of the method: as §1

Binder	SPOT peptide array binding signal intensity
RPVPPPPPMRTTTEG	86

molecular target: SpSla1-D3; test: as above
Summary of the method: as §1

Binder	SPOT peptide array binding signal intensity
RPVPPPPPMRTTTEG	33.5
